Screening data (PubChem)
MARV entry inh = blocks Marburg virus binding to or entry into cells. Marburg virus pseudotyped entry inhibition, cell reporter. Potency, µM (doses to about 37.8 µM), without a hit: top-dose activity change, negative = inhibition, actives largely listed as inhibitors. 300,000 compounds, 1.8% hits; calls by dose curve; tested in HEK293 cells; further: potency means the concentration at half of the fitted maximal effect; on the % scale 0 is the no-effect control and ±100 the full control effect
CHX counter = counter-screen hit for Shiga toxin inhibitors, cycloheximide; cell reporter, cycloheximide protein synthesis inhibition counterscreen; max response, %; 300,000 compounds, 12% hits; AID 2314; in the data active means max response mostly above about 13%, no sharp cut-off; inactive means mostly below about 14%; further: read at 38.3 µM for the half of the compounds with a filed dose; 0% is about no effect
LASV entry inh = Lassa virus entry inhibition; 300,000 compounds, 1.2% hits; Potency, µM (top dose mostly 37.9 µM), for inactives: at the top dose activity change, negative = inhibition, most hits filed as inhibitors; Lassa virus pseudotype entry inhibition, cell reporter; calls by dose curve; tested in HEK293 cells; further: potency means the concentration at half of the fitted maximal effect; on the % scale 0 is the no-effect control and ±100 the full control effect; nearly all actives have a fitted effect of over 50% in size
Shiga inhibitor = blocks Shiga toxin action in Vero cells; Vero cells, Shiga toxin protein synthesis inhibition reporter; inhibition, % at 38.7 µM; 290,000 compounds, 9.2% hits; AID 2315; in the data active means inhibition mostly above about 28%, no sharp cut-off; inactive means mostly below about 43%; further: 0% is about no effect
Pf growth 96h = P. falciparum growth inhibition at 96 hours; AID 504834; Potency, µM (doses to about 28.7 µM), for the others: top-dose activity change, negative = inhibition, most hits filed as inhibitors; 320,000 compounds, 6.9% hits; P. falciparum luciferase reporter growth, 96 h; further: potency means the concentration at half of the fitted maximal effect; on the % scale 0 is the no-effect control and ±100 the full control effect
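Two-generation exposure (96 h) targets delayed-death phenotype. Reporter parasites carrying integrated firefly luciferase, in red cells at 2% hematocrit and 0.05% parasitemia final, kept at 37 C, 5% CO2; luminescence loss indicates inhibition.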
Pf growth 48h = inhibits P. falciparum growth in the first generation, 48 h. P. falciparum luciferase growth in erythrocytes, 48 h. Potency, µM (doses to about 28.7 µM), without a hit: at the top dose activity change, negative = inhibition, usual class: inhibitors. 310,000 compounds, 5.9% hits; further: potency means the concentration at half of the fitted maximal effect; on the % scale 0 is the no-effect control and ±100 the full control effect
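Cell-based growth assay: transgenic P. falciparum expressing firefly luciferase, cultured in red cells within RPMI 1640 containing 0.5% w/v Albumax, 24 mM bicarbonate and gentamycin. A drop in luciferase activity indicates inhibition.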
Numbers without * were called inactive; i = inactive; ? = inconclusive; / = no result given; [ ] = remark or other dose. An excerpt weighted towards active compounds, which were near 19% of everything screened. Unless noted, the call rests on the fitted dose curve; in most records, active means well fitted inhibition curve with a large enough effect; inconclusive means small, poorly fitted or top-dose-only effect, or another doubt; inactive means no such curve, though single readings can be large or run the other way.

SMILES	MARV entry inh	CHX counter	LASV entry inh	Shiga inhibitor	Pf growth 96h	Pf growth 48h
COc1ccc([C@H]2CC(=O)C=C(c3ccc(-c4ccccc4)c(F)c3)C2)cc1OC	/	/	/	/	46%	-20%
CC(=O)C1=C(C)NC(SCc2cccc3ccccc23)=C(C#N)C1c1ccco1 (stereo unspecified)	-21%	-2	-19%	-1	2.9µM*	10µM*
Cc1ccc(C(=O)COC(=O)c2ccco2)cc1C	/	49*	/	88*	25%	6%
O=C(OCc1ccccc1F)c1cnc(Cl)c(Cl)c1	-18%[46.1 µM]	1	-3%[46.1 µM]	-7	7%	3%
Cc1ccc2cc(CN(CCCO)S(=O)(=O)c3ccccc3F)c(=O)[nH]c2c1C	?	-1	-2%	-4	-2%	-5%
COc1ccc(N(C)S(=O)(=O)c2cccc(C(=O)N3CCN(c4ccccc4)CC3)c2)cc1	?	/	?	/	?	10µM*
Cc1c(NC(=O)C(C)OC(=O)/C=C/c2ccccc2)c(=O)n(-c2ccccc2)n1C (stereo unspecified)	/	-6	/	-31	20%	-20%
CN1CCNC(=O)C1CC(=O)NCC1(c2ccccc2)CCCCC1 (stereo unspecified)	/	-3	/	-12	-16%	2%
Cc1sc(-n2c(C)cc(/C=N/n3cnnc3)c2C)c(C#N)c1C	-26%	-2	-32%[14.3 µM]	-27	?	-4%
CNCCCCOc1ccccc1-c1ccccc1	7.1µM*	-4	?	-20	16%	-15%
CC(C)c1cc(C(=O)N/N=C/c2c[nH]c3ccccc23)n[nH]1	/	17*	/	53*	-2%	3%
Cc1ccc(-n2nc(C)c3c2OC(N)=C(C#N)C3c2ccc(C)o2)cc1 (stereo unspecified)	21%	48*	-2%	92*	?	-25%
COc1ccccc1Oc1ccc(NC(=O)c2ccccc2C)cc1	/	15	/	62	?	-22%[1.15 µM]
O=C(/C=C/C(=O)N1CCc2ccccc2C1)N1CCc2ccccc2C1	/	-1	/	23	?	-10%
Cc1ccc(/C=N/c2sc3c(c2C#N)CCCCC3)o1	-17%	-2	?	6	104%	22%
C1=Cc2ccccc2Nc2ccccc21	0%	-3	/	20	11%	-22%
COc1ccc(NS(=O)(=O)c2cc(NC(=O)[C@@H](NC(=O)c3ccccc3)C(C)C)ccc2C)cc1	?	-3	?	-2	9.3µM*	9.3µM*
Cc1cc2cc(C(c3nnnn3Cc3ccccc3)N3CCc4ccccc43)c(=O)[nH]c2cc1C (stereo unspecified)	?	12	-20%	24	5.2µM*	/
Cc1ccc(COC(=O)NCc2cccnc2)cc1	/	-2	/	-2	?	13%
COc1ccc(OC)c(NC(=O)c2ccc(CN3CCc4ccccc4C3)cc2)c1	/	-2	/	-6	-28%	/
CCC(=O)Nc1ccc(C(=O)Nc2cccc(C)n2)cc1	/	35*	/	62*	156%	121%
CCOc1ccccc1Nc1nc(-c2ccc(C)cc2)c(CC(=O)O)s1	?	/	-6%[46.1 µM]	/	/	/
Cc1c2c(n3c(nc4ccccc43)c1C#N)N(CCN(C)C)CC2	?	1	0%[46.1 µM]	-25	74%	2.1µM*
CCN(CC)CCn1c(=N)n(CC(O)COc2ccccc2C)c2ccccc21 (stereo unspecified)	3.2µM*	/	?	/	/	/
CN(C)c1ccc(C(=C2C=CC(=[N+](C)C)C=C2)c2ccc(N(C)C)cc2)cc1	/	/	/	/	0.19µM*	0.3µM*
SMILES	MARV entry inh	CHX counter	LASV entry inh	Shiga inhibitor	Pf growth 96h	Pf growth 48h
CCN1/C(=C/C=C/C=C/c2sc3ccccc3[n+]2CC)Sc2ccccc21	4.6µM*	-1	1.8µM*	-7	3.4µM*	3µM*
O=C(C1CCC1)N1CCCc2cc(S(=O)(=O)N3CCN(c4ccccc4)CC3)ccc21	/	-3	11µM*	-14	7%	-14%
O=C(NCCc1ccccc1)c1cccs1	?	29*	-8%	50	164%	/
CCOC(=O)C1CCN(C(=O)COC(=O)c2ccc([N+](=O)[O-])o2)CC1	/	/	/	/	12µM*	?
COc1ccc(/C=N/NC(=O)CSc2nnc(CCCc3ccc(OC)c(C)c3)o2)cc1	?	17	7.9µM*	23	1%[5.75 µM]	?
COc1cccc(C(=O)Nc2nnc(-c3cccs3)o2)c1	/	33*	/	93	-72%	/
CCO[C@H]1OC(C(=O)NCc2ccccc2)=C[C@@H](c2ccc3c(c2)OCO3)[C@@H]1CCCO	/	-1	/	-3	-2%	-9%
Cc1ccc(C)c(OCC(=O)Nc2nc3ccc([N+](=O)[O-])cc3s2)c1	-3%	-3	4%	4	5%	0%
COc1ccc(CC(=O)NNC(=O)c2ccco2)cc1	?	4	/	22	41%	2%
C=CCOC(=O)N[C@@H](CCc1ccccc1)C(C(C)=O)C(C)=O	-16%[14.2 µM]	/	/	/	/	/
Cc1ccc(N=C2NC(=O)/C(=C/c3cccn3C)S2)cc1	/	37*	/	79*	?	95%
CCOc1cc(-c2sc(Nc3ccccc3)n[n+]2C)ccc1OC	/	2	/	6	4%	?
CCOc1ccc2nc3sc(C(=O)N4CCN(C)CC4)c(N)c3cc2c1	-3%	17*	23%	63	/	?
COC1CCCN(C(=O)c2ccc3nc(Cc4cccc(Cl)c4)oc3c2)C1 (stereo unspecified)	0%[46.1 µM]	17	-12%	49*	?	40%
CSc1ccccc1NC(=O)NCCCl	9%[46.1 µM]	8	12%[46.1 µM]	-6	-11%	51%
Cc1nn(CC(=O)Nc2ccccn2)c(C)c1Br	6%	-1	?	8	27%	10%
CC(=O)Nc1ccc(N(C(=O)c2ccco2)C(C(=O)NC2CCCCC2)c2ccccc2)cc1 (stereo unspecified)	?	12*	?	35*	3%	?
CC1CCc2cc(F)cc3c(O)c(C(=O)NCC4CCCO4)c(=O)n1c23 (stereo unspecified)	-22%[46.1 µM]	2	13%	-8	-11%	/
S=c1nc(Cc2ccc(Cl)cc2)[nH]c2ccccc12	?	13*	3%[46.1 µM]	-8	?	?
CCn1nccc1C(=O)Nc1cc(Cl)cc(Cl)c1	?	7	-9%	9	?	?
CCc1c(C)sc(NC(=O)C2CC2c2ccccc2)c1C(N)=O (stereo unspecified)	3.3µM*	18	2.9µM*	-2	-24%	25%
CCOc1c(C(=O)CC)cc2c(C)cc(=O)oc2c1C	8%	-3	1%	7	?	12µM*
O=C(CCCc1ccccc1)N1CCN(C2CCCCC2)CC1	/	29*	/	/	?	115%
CCCCc1ccc(/C=C2/C(=O)ON=C2c2ccccc2)s1	3%	-1	-10%	-9	10µM*	-2%
